{"source": "the OligoGym collection"}
{"molecular_target": "STK32B", "assay": "pooled miR-30 sensor sort-seq; sequence = guide strand", "conditions": "shRNA"}
{"sequence": "TGTAATGTGAACATGTCCGTGT", "sensor-assay potency score (higher = more potent)": 1.03}
{"sequence": "TAGTGTCTCGCTTCTGCACGAT", "sensor-assay potency score (higher = more potent)": -0.331}
{"sequence": "TTTCTTAGTGTCTCGCTTCTGC", "sensor-assay potency score (higher = more potent)": 0.225}
{"sequence": "TTCACTACCGTCGCTATGTTGA", "sensor-assay potency score (higher = more potent)": -0.4}
{"sequence": "TTGGATTCTAGAATCATCTCTT", "sensor-assay potency score (higher = more potent)": 0.951}
{"sequence": "TTTGCCAATCGCTTCTTCTTTT", "sensor-assay potency score (higher = more potent)": -0.852}
{"sequence": "AACATGTCCGTGTTCATCCAGC", "sensor-assay potency score (higher = more potent)": -0.285}
{"sequence": "TTGCATGATCTGCAGCTCCCGG", "sensor-assay potency score (higher = more potent)": -1.07}
{"sequence": "TTGTCTGGCTTGATGTCTCTGT", "sensor-assay potency score (higher = more potent)": 0.0607}
{"sequence": "TTCTGCTCCTTTCACTACCGTC", "sensor-assay potency score (higher = more potent)": -0.907}
{"sequence": "TTCTTGAACACCGCGTCCCAGT", "sensor-assay potency score (higher = more potent)": -0.825}
{"molecular_target": "STMN2", "assay": "pooled miR-30 sensor sort-seq; sequence = guide strand", "conditions": "shRNA"}
{"sequence": "TTGATTTGCTTCACTTCCATAT", "sensor-assay potency score (higher = more potent)": -0.805}
{"sequence": "TTCTTCTTTCCTCTGCAGCCTC", "sensor-assay potency score (higher = more potent)": -0.81}
{"sequence": "TTCTGAAGGACTTCTCGCTCGT", "sensor-assay potency score (higher = more potent)": 0.283}
{"sequence": "TAAGTATAGATGTTGATGTTGC", "sensor-assay potency score (higher = more potent)": -0.111}
{"sequence": "TTGGAGAAGCTAAAGTTCGTGG", "sensor-assay potency score (higher = more potent)": -0.769}
{"sequence": "ATCATCGTAAGTATAGATGTTG", "sensor-assay potency score (higher = more potent)": -0.449}
{"sequence": "TAATAGCAGCTAGATTAGCCTC", "sensor-assay potency score (higher = more potent)": -0.915}
{"sequence": "TTTGCTTCACTTCCATATCATC", "sensor-assay potency score (higher = more potent)": -1.64}
{"sequence": "TTTTCCTCCGCCATCTTGCTGA", "sensor-assay potency score (higher = more potent)": -0.369}
{"sequence": "TTCACTTCCATATCATCGTAAG", "sensor-assay potency score (higher = more potent)": -0.831}
{"sequence": "TTCCATTTTCAGGATCAGCTTT", "sensor-assay potency score (higher = more potent)": -0.67}
{"sequence": "TTTCTTCTGGATCTCCTCCAGG", "sensor-assay potency score (higher = more potent)": -0.912}
{"molecular_target": "STRA6", "assay": "pooled miR-30 sensor sort-seq; sequence = guide strand", "conditions": "shRNA"}
{"sequence": "TGTAGCTGAAAGCACCAGCTTC", "sensor-assay potency score (higher = more potent)": -0.655}
{"sequence": "TTCGGTACGTGTAGTAGCCGGG", "sensor-assay potency score (higher = more potent)": -0.203}
{"sequence": "TCAATCTTCAAGAAGTTTCGGT", "sensor-assay potency score (higher = more potent)": 0.639}
{"sequence": "AACAGTCCCAGTATCTTCCAGG", "sensor-assay potency score (higher = more potent)": -0.995}
{"sequence": "TGAGATGTAGCACACTTCCAGA", "sensor-assay potency score (higher = more potent)": -1.21}
{"sequence": "TAGGCACTGAAGCTCATCCAAC", "sensor-assay potency score (higher = more potent)": -1.34}
{"sequence": "TTCCTCAGAGTAGCTGCTCTGC", "sensor-assay potency score (higher = more potent)": -1.09}
{"sequence": "TAGTACTTGTAGATCTTGGGCA", "sensor-assay potency score (higher = more potent)": 0.389}
{"sequence": "TTTCGGTACGTGTAGTAGCCGG", "sensor-assay potency score (higher = more potent)": -0.648}
{"sequence": "TAGATGCAGTGTCTCAAGCAGA", "sensor-assay potency score (higher = more potent)": -0.804}
{"sequence": "TTGGAGGTGTGGTAGCTGCTTC", "sensor-assay potency score (higher = more potent)": -0.709}
{"sequence": "TTTCTTTCTCCAGAACCCCTGC", "sensor-assay potency score (higher = more potent)": -0.557}
{"molecular_target": "STRADB", "assay": "pooled miR-30 sensor sort-seq; sequence = guide strand", "conditions": "shRNA"}
{"sequence": "TTGCAAACAGAGCTGTACCAAG", "sensor-assay potency score (higher = more potent)": -0.672}
{"sequence": "TACTGTGTGAGTTCCACTGGAG", "sensor-assay potency score (higher = more potent)": 0.0726}
{"sequence": "TAATCGGTCACTATTTACTGTG", "sensor-assay potency score (higher = more potent)": -0.781}
{"sequence": "TTACTGTGTGAGTTCCACTGGA", "sensor-assay potency score (higher = more potent)": 0.572}
